Calls of active or inactive are those of the source. Unless noted, the rule behind the calls is not given here.
Legend:
[1] = system: Wnt5a (protein binding on small-molecule microarray); experiment: Wnt5a binders on small-molecule microarray, primary screen, biophysical, 635/667 nm fluorescence (AID 1142); conditions: 635 nm fluorescence, higher = more signal;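 note: fluorescence read at 667 nm with signal to noise per printed feature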
[2] = cell viability in Huh7 cells, primary screen, cytotoxicity control for HCV replication inhibitor project, CellTiter-Glo luminescence, basal, 48 h (AID 1143); conditions: Huh7 HCV replicon, higher = more signal, called active from +8 up or from −8 down;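 note: Huh7 hepatoma cells carrying a hepatitis C replication reporter with no stimulus; test concentration not given here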
[3] = P. aeruginosa biofilm formation inhibitors, primary screen, PAO1 strain, BacTiter-Glo luminescence, LB-PBS (AID 1144); conditions: 12 h, higher = more signal
[4] = CREB reporter modulators without forskolin, primary screen, cell-based, PC12, CRE-LacZ reporter, unstimulated (AID 1145); conditions: no forskolin, luminescence, 4.5 h, higher = more signal, called active from +8 up or from −8 down
[5] = CREB reporter modulators under forskolin, primary screen, cell-based, PC12, CRE-LacZ reporter, forskolin-stimulated (AID 1146); conditions: luminescence, 4.5 h, higher = more signal, called active from +8 up or from −8 down;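 note: PC12 cells with 6xCRE LacZ reporter stimulated by forskolin 10 µM; beta-galactosidase reporter signal reflecting CREB driven transcription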
[6] = target: Streptavidin (Streptomyces avidinii) (UniProt P22629); experiment: streptavidin binders on small-molecule microarray, primary screen, artefact control for SMM compound annotation, biophysical, 635/667 nm fluorescence (AID 1147); conditions: streptavidin binding, higher = more signal;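 note: signal reflects streptavidin binding to arrayed compounds as a control protein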
[7] = small-molecule binders of probe aInhba, primary screen, biochemical, small-molecule microarray, 635/667 nm fluorescence (AID 1148); conditions: higher = more signal;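 note: score merges 667nm spot fluorescence with signal-to-noise for antibody binding to printed compounds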
[8] = target: Torsin-1A (Homo sapiens) (UniProt O14656); experiment: torsin A binders from cell lysate, primary screen, small-molecule microarray, wild-type, 635/667 nm (AID 1149); conditions: COS7 hTOR1A-WT lysate, 635 nm fluorescence, higher = more signal
[9] = target: Torsin-1A (Homo sapiens) (UniProt O14656); experiment: small-molecule binders of mutant TOR1A in lysate, primary screen, cell lysate, small-molecule microarray, COS7 lysate, 635/667 nm fluorescence (AID 1150); conditions: COS7 hTOR1A mutant lysate, 635 nm fluorescence, higher = more signal;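 note: score pools 667 nm emission and signal to noise measuring lysate protein binding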
[10] = system: Sonic hedgehog protein (Shh); experiment: small-molecule binders of Shh protein, primary screen, biochemical, small-molecule microarray, 635/667 nm fluorescence (AID 1151); conditions: small-molecule microarray binding, 635 nm fluorescence; higher = more signal;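 note: Shh protein binding to compounds spotted on small-molecule microarray slides; score combines spot fluorescence intensity with signal-to-noise across triplicate slides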
[11] = E. coli DRC41 culture turbidity changes, primary screen, E. coli filamentation inducer project, strain DRC41, OD650, 48 h (AID 1152);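 note: E. coli MC1000 strain DRC41 lacking acrAB efflux pump and sulA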; conditions: E. coli DRC41 (acrAB sulA), higher = more signal, called active from +8 up or from −8 down
[12] = small-molecule binders of probe aLefty1, primary screen, biochemical, small-molecule microarray, 635/667 nm fluorescence (AID 1153); conditions: higher = more signal;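 note: score merges spot fluorescence with signal-to-noise ratio from the scanned slide images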
[13] = PSAC antagonists in infected red cells, primary screen, cell-based, P. falciparum Indochina, OD700, 1 h (AID 1154); conditions: P. falciparum Indochina infected RBC osmotic lysis, higher = more signal, called active from +8 up or from −8 down
[14] = PSAC antagonists in infected red cells, primary screen, cell-based, P. falciparum Indochina, OD700, 2 h (AID 1155);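 note: lysis reports solute entry through the parasite surface anion channel PSAC; channel blockers reduce lysis of infected cells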; conditions: P. falciparum Indochina infected erythrocytes, osmotic lysis OD700; higher = more signal, called active from +8 up or from −8 down
[15] = osmotic lysis modulators in infected erythrocytes, primary screen, PSAC antagonist project, cell-based, P. falciparum Indochina, OD700, 3 h (AID 1156); conditions: higher = more signal, called active from +8 up or from −8 down
[16] = PSAC antagonists in infected red cells, primary screen, cell-based, P. falciparum Indochina, OD700, 18 h (AID 1157); conditions: P. falciparum Indochina infected erythrocytes, osmotic lysis OD700, 18 h; higher = more signal, called active from +8 up or from −8 down
[17] = modulators of S6 phosphorylation in cells, primary screen, cell-based, A549, cytoblot, luminescence, serum-stimulated (AID 1158); conditions: A549 phospho-S6 cytoblot, 5 h, higher = more signal;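 note: serum-stimulated A549 lung adenocarcinoma cells; signal is phosphorylated S6 detected by cytoblot immunostaining with HRP secondary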
[18] = target: NADPH oxidase 2 (Homo sapiens) (UniProt P04839); experiment: NOX2-dependent H2O2 signal modulators, primary screen, NOX inhibitor project, cell-based, HEK293-NOX2, PMA-stimulated, Amplex Red fluorescence (AID 1159); conditions: 45 min, higher = more signal, called active from +8 up or from −8 down; note: test concentration not given here
[19] = target: NADPH oxidase 4 (Homo sapiens) (UniProt Q9NPH5); experiment: NOX4-dependent H2O2 signal modulators, primary screen, NOX inhibitor project, cell-based, HEK293-NOX4, tetracycline-induced, Amplex Red fluorescence (AID 1160); conditions: 45 min, higher = more signal, called active from +8 up or from −8 down
[20] = target: NADPH oxidase 5 (Homo sapiens) (UniProt Q96PH1); experiment: NOX5-dependent H2O2 signal modulators, primary screen, NOX inhibitor project, cell-based, HEK293-NOX5, Amplex Red fluorescence (AID 1161); conditions: HEK293-NOX5, ionomycin, 45 min, higher = more signal
Chain of NADPH oxidase 5 (Homo sapiens) (Q96PH1 whole entry, looked up): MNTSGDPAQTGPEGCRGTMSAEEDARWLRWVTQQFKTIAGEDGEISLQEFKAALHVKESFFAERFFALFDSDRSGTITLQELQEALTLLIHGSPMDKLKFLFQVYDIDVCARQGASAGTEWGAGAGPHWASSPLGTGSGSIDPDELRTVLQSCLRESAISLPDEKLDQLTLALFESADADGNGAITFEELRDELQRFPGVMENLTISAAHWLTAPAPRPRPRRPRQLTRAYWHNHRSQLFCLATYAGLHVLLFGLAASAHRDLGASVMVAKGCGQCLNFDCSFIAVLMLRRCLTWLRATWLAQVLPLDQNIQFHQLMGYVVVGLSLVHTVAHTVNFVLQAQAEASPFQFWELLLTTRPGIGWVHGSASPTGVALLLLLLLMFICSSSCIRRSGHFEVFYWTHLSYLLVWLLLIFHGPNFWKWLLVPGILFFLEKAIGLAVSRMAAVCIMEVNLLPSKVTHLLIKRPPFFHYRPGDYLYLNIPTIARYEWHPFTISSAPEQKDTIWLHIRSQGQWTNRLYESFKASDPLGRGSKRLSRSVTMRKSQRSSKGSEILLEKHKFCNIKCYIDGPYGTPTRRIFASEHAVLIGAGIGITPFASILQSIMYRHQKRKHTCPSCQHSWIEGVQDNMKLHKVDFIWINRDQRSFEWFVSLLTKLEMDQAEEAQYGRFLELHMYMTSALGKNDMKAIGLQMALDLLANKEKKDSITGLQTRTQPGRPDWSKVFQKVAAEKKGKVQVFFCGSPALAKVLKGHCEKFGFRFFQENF

Chain of NADPH oxidase 2 (Homo sapiens) (P04839 whole entry, looked up): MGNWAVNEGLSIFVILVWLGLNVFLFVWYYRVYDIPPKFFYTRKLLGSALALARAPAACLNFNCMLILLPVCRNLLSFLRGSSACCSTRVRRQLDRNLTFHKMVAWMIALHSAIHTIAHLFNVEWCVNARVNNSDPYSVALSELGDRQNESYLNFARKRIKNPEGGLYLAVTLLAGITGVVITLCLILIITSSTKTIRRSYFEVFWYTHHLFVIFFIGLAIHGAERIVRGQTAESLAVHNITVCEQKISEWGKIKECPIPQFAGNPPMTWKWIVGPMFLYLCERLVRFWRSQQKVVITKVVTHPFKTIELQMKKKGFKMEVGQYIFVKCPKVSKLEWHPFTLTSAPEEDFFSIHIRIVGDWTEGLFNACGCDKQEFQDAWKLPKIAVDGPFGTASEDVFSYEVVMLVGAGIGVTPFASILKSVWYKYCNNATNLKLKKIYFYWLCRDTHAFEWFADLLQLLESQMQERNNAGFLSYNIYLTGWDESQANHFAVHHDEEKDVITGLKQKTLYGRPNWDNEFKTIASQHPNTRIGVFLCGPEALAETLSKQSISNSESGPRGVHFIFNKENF
Chain of Torsin-1A (Homo sapiens) (O14656 whole entry, looked up): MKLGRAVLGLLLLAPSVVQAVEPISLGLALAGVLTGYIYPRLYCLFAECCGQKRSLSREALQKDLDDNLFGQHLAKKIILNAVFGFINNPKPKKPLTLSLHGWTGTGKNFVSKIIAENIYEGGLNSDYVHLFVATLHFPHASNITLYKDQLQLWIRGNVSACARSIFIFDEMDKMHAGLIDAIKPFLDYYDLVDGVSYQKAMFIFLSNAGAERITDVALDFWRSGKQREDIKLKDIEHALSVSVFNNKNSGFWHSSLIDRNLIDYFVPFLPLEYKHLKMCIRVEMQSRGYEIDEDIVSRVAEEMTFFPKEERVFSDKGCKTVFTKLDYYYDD
Chain of Streptavidin (Streptomyces avidinii) (P22629 whole entry, looked up): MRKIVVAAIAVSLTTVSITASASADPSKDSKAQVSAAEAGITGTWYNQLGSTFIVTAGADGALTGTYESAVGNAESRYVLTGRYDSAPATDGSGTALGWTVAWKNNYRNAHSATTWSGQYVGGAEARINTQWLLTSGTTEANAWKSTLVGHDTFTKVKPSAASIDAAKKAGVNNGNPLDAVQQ
Chain of NADPH oxidase 4 (Homo sapiens) (Q9NPH5 whole entry, looked up): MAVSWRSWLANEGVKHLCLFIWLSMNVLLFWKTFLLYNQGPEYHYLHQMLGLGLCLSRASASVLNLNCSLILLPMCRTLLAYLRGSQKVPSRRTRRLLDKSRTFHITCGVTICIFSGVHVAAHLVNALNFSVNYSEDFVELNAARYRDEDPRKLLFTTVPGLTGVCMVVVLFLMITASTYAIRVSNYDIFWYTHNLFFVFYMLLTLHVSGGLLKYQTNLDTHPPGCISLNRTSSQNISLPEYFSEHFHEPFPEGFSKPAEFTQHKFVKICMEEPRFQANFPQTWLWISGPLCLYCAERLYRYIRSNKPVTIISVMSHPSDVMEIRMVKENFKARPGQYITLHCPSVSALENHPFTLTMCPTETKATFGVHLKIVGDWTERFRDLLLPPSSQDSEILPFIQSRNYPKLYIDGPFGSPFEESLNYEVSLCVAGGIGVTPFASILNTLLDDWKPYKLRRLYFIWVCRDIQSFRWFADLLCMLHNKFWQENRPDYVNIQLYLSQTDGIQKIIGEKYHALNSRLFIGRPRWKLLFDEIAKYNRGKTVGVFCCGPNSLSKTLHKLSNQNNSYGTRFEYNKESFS

In the case of `CC(C)[C@@H](CO)NC(=O)[C@H]1[C@@H](c2ccccc2)N(c2ccccc2)O[C@@H]1C`, the composite z-score [1] was -0.106, the z-score [2] was -0.206 (inactive) and the z-score [3] was -0.736 (inactive). The z-score [4] was -0.415 (inactive), the z-score [5] was -1.35 (inactive) and the composite z-score [6] was -0.327. The composite z-score [7] was 0.0953, the composite z-score [8] was -0.261 and the composite z-score [9] was -0.0316. For the same compound, the composite z-score [10] was 0.463, the z-score [11] was 1.6 (inactive) and the composite z-score [12] was -0.151. The z-score [13] was 0.785 (inactive), the z-score [14] was -0.0799 (inactive) and the z-score [15] was -0.466 (inactive). For the same compound, the z-score [16] was -0.0146 (inactive), the z-score [17] was 0.444 and the z-score [18] was -0.982 (inactive). For the same compound, the z-score [19] was 0.366 (inactive) and the z-score [20] was 0.153.
In the case of `CCOC(=O)[C@H]1C/C=C/C[C@H](C(=O)OCC)C(=O)O[C@H]2[C@@H](OC)O[C@H](CO)[C@@H](OC(=O)Nc3ccc(C#N)cc3)[C@@H]2OC1=O`, the composite z-score [1] was 0.121, the z-score [2] was -6.66 (inactive) and the z-score [3] was -2.89 (inactive). For the same compound, the z-score [4] was -1.29 (inactive), the z-score [5] was -1.66 (inactive) and the composite z-score [6] was -0.576. The composite z-score [7] was -0.128, the composite z-score [8] was 0.392 and the composite z-score [9] was 1.08. For the same compound, the composite z-score [10] was 0.673, the z-score [11] was 3.06 (inactive) and the composite z-score [12] was -0.364. The z-score [13] was 12.3 (active), the z-score [14] was 2.33 (inactive) and the z-score [15] was -0.906 (inactive). For the same compound, the z-score [16] was 1.13 (inactive), the z-score [17] was 2.47 and the z-score [18] was -0.311 (inactive). The z-score [19] was 0.2 (inactive) and the z-score [20] was 1.4.
For `C=CC[C@@]1(C(=O)NCc2ccccc2)N=C(c2ccc(OCCCO)cc2)O[C@@H]1c1ccccc1N=[N+]=[N-]`, the composite z-score [1] was 0.465, the z-score [2] was -2.73 (inactive) and the z-score [3] was -0.291 (inactive). The z-score [4] was 3.85 (inactive), the z-score [5] was 0.34 (inactive) and the composite z-score [6] was 1.15. It also gave a composite z-score [7] of 0.174, a composite z-score [8] of 1.23 and a composite z-score [9] of 0.762. For the same compound, the composite z-score [10] was -0.245, the z-score [11] was -0.304 (inactive) and the composite z-score [12] was 0.869. The z-score [13] was 33.3 (active), the z-score [14] was 31.1 (active) and the z-score [15] was 3.73 (inactive). The z-score [16] was 8.16 (active), the z-score [17] was -0.126 and the z-score [18] was -1.88 (inactive). The z-score [19] was 1.29 (inactive) and the z-score [20] was -0.965.
With `CCCCCC1=C2CNC(CCC)(C(=O)OC)C=C2C(C)C1=O` (stereo not given) the composite z-score [1] was 0.0324, the z-score [2] was -0.86 (inactive) and the z-score [3] was 0.617 (inactive). The z-score [4] was -0.751 (inactive), the z-score [5] was 0.974 (inactive) and the composite z-score [6] was 0.441. The composite z-score [7] was 0.345, the composite z-score [8] was -0.449 and the composite z-score [9] was 0.0188. The composite z-score [10] was 0.368, the z-score [11] was -1.11 (inactive) and the composite z-score [12] was 0.358. The z-score [13] was 2.2 (inactive), the z-score [14] was 0.0123 (inactive) and the z-score [15] was 0.807 (inactive). For the same compound, the z-score [16] was 0.493 (inactive), the z-score [17] was -0.39 and the z-score [18] was 0.0917 (inactive). The z-score [19] was -1.52 (inactive) and the z-score [20] was -3.63.
With `C=CCN1C(=O)[C@]2(O[C@H](CCO)[C@@H]([Si](C)(C)c3ccc(OC)cc3)[C@@H]2C)c2cc(N3CCCCC3=O)ccc21` the composite z-score [1] was 0.193, the z-score [2] was -5.37 (inactive) and the z-score [3] was 0.597 (inactive). The z-score [4] was 3.85 (inactive), the z-score [5] was 0.22 (inactive) and the composite z-score [6] was 0.802. For the same compound, the composite z-score [7] was 0.103, the composite z-score [8] was 1.1 and the composite z-score [9] was 0.364. The composite z-score [10] was 2.24, the z-score [11] was 0.143 (inactive) and the composite z-score [12] was 0.0004. The z-score [13] was 4.68 (inactive), the z-score [14] was 2.25 (inactive) and the z-score [15] was -0.328 (inactive). For the same compound, the z-score [16] was 1.7 (inactive), the z-score [17] was 1.14 and the z-score [18] was 0.972 (inactive). The z-score [19] was 0.43 (inactive) and the z-score [20] was 0.801.
In the case of `COC(=O)[C@@]1(Cc2ccc(F)cc2)[C@H]2c3cc(C(=O)N4CCCC4)n(Cc4cc(C)n(C)n4)c3C[C@H]2CN1C(=O)c1ccccc1`, the composite z-score [1] was 0.639, the z-score [2] was -2 (inactive) and the z-score [3] was -0.132 (inactive). For the same compound, the z-score [4] was 0.583 (inactive), the z-score [5] was 0.989 (inactive) and the composite z-score [6] was 1.65. The composite z-score [7] was 0.32, the composite z-score [8] was 0.0304 and the composite z-score [9] was 1.04. For the same compound, the composite z-score [10] was -1.06, the z-score [11] was -0.859 (inactive) and the composite z-score [12] was 0.291. The z-score [13] was 2.02 (inactive), the z-score [14] was 0.0953 (inactive) and the z-score [15] was 0.424 (inactive). For the same compound, the z-score [16] was 0.742 (inactive), the z-score [17] was -0.301 and the z-score [18] was 1.16 (inactive). The z-score [19] was 0.368 (inactive) and the z-score [20] was -0.196.
For `COCCOC(=O)N1C(=O)[C@@]2(c3cc(C#CC4(O)CCCCCC4)ccc31)[C@H](c1ccc(O)cc1)N1[C@H](c3ccccc3)[C@H](c3ccccc3)OC(=O)[C@H]1[C@@H]2C(=O)Nc1nc2ccccc2s1`, the composite z-score [1] was 0.513, the z-score [2] was -0.073 (inactive) and the z-score [3] was 0.505 (inactive). The z-score [4] was 1.42 (inactive), the z-score [5] was 4.93 (inactive) and the composite z-score [6] was 1.19. It also gave a composite z-score [7] of 0.741, a composite z-score [8] of 0.549 and a composite z-score [9] of 0.821. For the same compound, the composite z-score [10] was 1.35, the z-score [11] was -0.565 (inactive) and the composite z-score [12] was 1.76. For the same compound, the z-score [13] was 0.69 (inactive), the z-score [14] was 1.05 (inactive) and the z-score [15] was 0.207 (inactive). For the same compound, the z-score [16] was 1.39 (inactive), the z-score [17] was -0.502 and the z-score [18] was 1.75 (inactive). For the same compound, the z-score [19] was 0.507 (inactive) and the z-score [20] was 1.07.
In the case of `CCCC[C@@H]1C[C@H]1[C@@H](NC(=O)c1ccco1)c1ccc(Cl)cc1`, the composite z-score [1] was 0.202, the z-score [2] was -2.63 (inactive) and the z-score [3] was 0.564 (inactive). The z-score [4] was -0.561 (inactive), the z-score [5] was 0.473 (inactive) and the composite z-score [6] was 2.09. The composite z-score [7] was 0.306, the composite z-score [8] was 0.104 and the composite z-score [9] was 0.481. The composite z-score [10] was -0.292, the z-score [11] was -1.54 (inactive) and the composite z-score [12] was 0.485. The z-score [13] was 4.34 (inactive), the z-score [14] was 0.904 (inactive) and the z-score [15] was 0.365 (inactive). The z-score [16] was 0.74 (inactive), the z-score [17] was -0.321 and the z-score [18] was -1.72 (inactive). For the same compound, the z-score [19] was -2.56 (inactive) and the z-score [20] was 0.0234.
For `CCCCN1CC=CC23O[C@@H]4/C=C\CCC(C)OC(=O)C4[C@H]2C(=O)N(CCCCCO)[C@@H]3C1=O` (stereo not given in full), the composite z-score [1] was -0.612, the z-score [2] was 0.0396 (inactive) and the z-score [3] was -0.398 (inactive). The z-score [4] was 0.191 (inactive), the z-score [5] was -0.0864 (inactive) and the composite z-score [6] was -1.24. It also gave a composite z-score [7] of -0.246, a composite z-score [8] of -1.6 and a composite z-score [9] of -1.78. The composite z-score [10] was -0.0223, the z-score [11] was 0.119 (inactive) and the composite z-score [12] was -0.147. The z-score [13] was 1.03 (inactive), the z-score [14] was -0.0101 (inactive) and the z-score [15] was -0.0712 (inactive). For the same compound, the z-score [16] was 0.406 (inactive), the z-score [17] was 0.002 and the z-score [18] was 0.395 (inactive). The z-score [19] was -0.022 (inactive) and the z-score [20] was 1.21.

Source: PubChem BioAssay
